Screening results as filed in PubChem.
CYP2C9 activ = increases human cytochrome P450 2C9 activity | P11712 | recombinant CYP2C9, luciferin-H conversion, luminescence; hits give high values; factor 1 = untreated enzyme, 0 = blocked | activation factor at 5 µM | 1.4% of 96,000 active;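 active means activation factor of 2 or more for CYP2C9 at a 5 µM dose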;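 further: 0 = sulfaphenazole-blocked wells and 1 = vehicle-only wells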
sEH act = soluble epoxide hydrolase (human) activation. P34913. purified human sEH enzymatic activity, activator screen. activation, % at 2 µM. 0.04% of 91,000 active. AID 717; in the data active means activation above about 37%
CYP2C9 inhib = blocks human cytochrome P450 2C9; P11712; CYP2C9 Supersomes, luciferin-H conversion, luminescence; inhibition, % at 5 µM; 20% of 96,000 active;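 active means blocking of liver enzyme CYP2C9 beyond about 50% at 5 µM, limit read from the data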
sEH inhibitor = blocks human soluble epoxide hydrolase activity; P34913; recombinant human sEH enzymatic activity assay; inhibition, % at 2 µM; 0.34% of 91,000 active; AID 707; in the data active means inhibition above about 80%
CYP2C19 inh = blocks human cytochrome P450 2C19; P33261; CYP2C19 Supersomes, luciferin-H EGE luminescence, 30 min; inhibition, % at 5 µM; 21% of 96,000 active;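 active means CYP2C19 inhibition above a set limit at 5 µM in the primary screen, cut at about 50% in these data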;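 further: plate controls were negative control wells for no effect and 2.5 mM tranylcypromine positive control for full effect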
Target sequence (P33261 whole entry, looked up): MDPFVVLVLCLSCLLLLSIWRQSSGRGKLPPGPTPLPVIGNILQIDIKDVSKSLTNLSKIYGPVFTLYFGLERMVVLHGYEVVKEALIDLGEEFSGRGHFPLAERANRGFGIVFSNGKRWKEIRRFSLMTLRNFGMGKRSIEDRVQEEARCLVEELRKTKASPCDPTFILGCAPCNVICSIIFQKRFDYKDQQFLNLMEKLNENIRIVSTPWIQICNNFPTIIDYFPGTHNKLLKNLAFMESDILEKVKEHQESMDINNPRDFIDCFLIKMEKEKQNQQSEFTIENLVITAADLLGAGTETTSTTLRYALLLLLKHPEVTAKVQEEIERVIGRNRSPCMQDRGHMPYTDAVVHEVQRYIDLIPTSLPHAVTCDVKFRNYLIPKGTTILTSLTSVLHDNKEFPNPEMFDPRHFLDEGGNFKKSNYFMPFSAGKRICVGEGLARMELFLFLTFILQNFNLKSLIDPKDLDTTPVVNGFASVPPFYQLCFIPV
CYP2C19 act = activators of human cytochrome P450 2C19; P33261; recombinant CYP2C19, luciferin-H EGE luminescence; hits give high values; 0 = fully inhibited enzyme, 1 = untreated enzyme; activation factor at 5 µM; 96,000 tested, under 10 active; AID 1025;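 active means activation factor of at least 2 at 5 µM in the primary screen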;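 further: 0 = wells with 2.5 mM tranylcypromine and 1 = vehicle-only wells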
Active calls of the source: *; x = not tested or not shown. This is a sample that favours compounds with a hit; in the whole collection about 27% have one here.

SMILES	CYP2C9 activ	sEH act	CYP2C9 inhib	sEH inhibitor	CYP2C19 inh	CYP2C19 act
CCCC(=O)n1nc(-c2ccc(OC)cc2)nc1N	1	10	-1	-12	53*	0.5
CN(C)S(=O)(=O)Oc1cccc(C(=O)Nc2ccc(Cl)cc2)c1	0.3	-78	68*	78	45	0.6
CCC(Sc1nc2ccccc2c(=O)[nH]1)C(=O)O (stereo unspecified)	1	4	3	-9	-10	1.1
COc1cc(/C=C(\C#N)c2nc3ccc(C)cc3[nH]2)c([N+](=O)[O-])cc1OC	0.6	-4	37	5	31	0.7
Cc1ccsc1C1Nc2ccc3ncccc3c2C2=C1C(=O)CCC2 (stereo unspecified)	0.2	-15	85*	16	90*	0.1
COc1ccc(OC)c(NC(=O)C2CCCN(S(=O)(=O)c3cccc4cccnc34)C2)c1 (stereo unspecified)	0.8	x	17	x	69*	0.3
COC(=O)c1ccc(-n2nnnc2SCc2ccccc2OC)cc1	0.6	-12	42	12	6	0.9
COc1ccc(OC)c(C(=O)CSc2nnc(-c3cccnc3)n2C)c1	1.1	8	-12	-8	72*	0.3
O=C(NCc1ccco1)c1cnn2c1NC(c1ccccc1)CC2C(F)(F)F (stereo unspecified)	0.2	2	83*	-1	45	0.5
Cc1ccc(C(=O)Oc2ccccc2N2C(=O)C3CCC(C)CC3C2=O)cc1 (stereo unspecified)	0.4	5	58*	-2	54*	0.5
N#Cc1ccsc1NC(=O)CSc1nnc(-c2ccccc2)o1	0.2	0	85*	-2	28	0.7
CCc1nc(C)cn1S(=O)(=O)c1cc(Br)ccc1OC	1.1	-2	-12	5	96*	0
CCOC(=O)c1cnc(-n2nc(C)cc2C)nc1Nc1ccccc1OC	1	17	5	-20	-5	1.1
CC(c1ccco1)N(C(=O)CSc1ccc(Br)cc1)c1ccccn1 (stereo unspecified)	0.1	0	90*	3	98*	0
COc1ccc(CC(=O)N2CCN(c3ccccn3)CC2)cc1OC	0.9	-6	7	6	52*	0.5
COc1ccccc1NS(=O)(=O)c1ccc(NC(C)=O)cc1	1.7	12	-73	-12	93*	0.1
OCCN1CCN(CC(O)COc2ccc3ccccc3c2)CC1 (stereo unspecified)	1.3	2	-28	-5	-13	1.1
CCn1c(SCC(=O)c2[nH]c(C)c(C(C)=O)c2C)nnc1-c1ccccc1	0.7	-9	27	12	77*	0.2
COc1ccc(OCc2nc(N)nc(Nc3ccccc3)n2)cc1	0.3	1	70*	2	68*	0.3
CCOC(=O)c1[nH]c2ccc(OC)cc2c1NC(=O)OC	1.1	13	-7	-13	0	1
O=C(NCc1cc(C(F)(F)F)cc(C(F)(F)F)c1)C12CN(Cc3ccccc3)CC1C(c1cccc([N+](=O)[O-])c1)=NO2 (stereo unspecified)	0.6	-6	36	4	26	0.7
Cc1ccc(C)c(-n2nnnc2SCC(=O)c2ccc3c(c2)NC(=O)CO3)c1	2.5*	9	-154	-8	56*	0.4
Cc1ccc(-c2nnc(CSc3nnc4c5c(C)c(C)sc5nc(C(C)C)n34)o2)cc1	0.7	x	31	x	44	0.6
O=C(NCC1CCCO1)C1CCC(CNS(=O)(=O)c2ccccc2)CC1 (stereo unspecified)	1.1	-19	-14	19	-9	1.1
C/C(N)=C(/C#N)C(=O)CSc1nnc(-c2ccccc2Br)o1	1.1	19	-13	-22	96*	0
Cc1ccc(-n2nnnc2-c2cnc(-c3cccnc3)nc2C(F)(F)F)cc1	0.4	-12	60*	13	48	0.5
CCOC(=O)C(CCCOc1ccc(C(C)CC)cc1)C(=O)OCC (stereo unspecified)	0.3	-2	71*	-4	28	0.7
CCOc1ccc(CSC(=N)N)cc1[N+](=O)[O-]	0.8	5	17	-4	9	0.9
CCNC(=O)COc1cccc2ccccc12	1.1	-5	-11	7	54*	0.5
CCOc1ccc(N(CC(=O)Nc2ccc(OC)cc2)S(=O)(=O)c2c(C)noc2C)cc1	0.9	1	8	1	7	0.9
